High-throughput results: PubChem BioAssay, National Center for Advancing Translational Sciences (NCATS)
MCF10A rerep = induces DNA re-replication in MCF 10a normal breast cells; MCF 10A DNA re-replication, Hoechst nuclear intensity, 48 h; Potency, µM (doses to about 46.1 µM), without a hit: at the highest dose activity, positive = re-replication, actives largely listed as activators; 2.9% of 350,000 active; AID 624296; note: % of control where 0% means no effect; nearly all actives have a fitted effect of over 50% in size
SW480 rerep = DNA re-replication induction in SW480 cells | SW480 DNA re-replication, Hoechst DNA content imaging, 48 h | Potency, µM (doses to about 46.1 µM), inactives show top-dose re-replication activation, most hits filed as activators | 1.8% of 340,000 active; note: % of control where 0% means no effect; nearly all actives have a fitted effect of over 55% in size
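SW480 cells exposed to compounds for 48 hr at 37 C, 5% CO2, then Hoechst-stained 40 min. Nuclear DNA content imaged by fluorescence scanning (405 nm excitation, 500-530 nm emission); re-replication scored as increased high-intensity nuclei.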
KB-V1 cytotox = KB-V1 MDR subline cytotoxicity; Potency, µM (top dose mostly 46.1 µM), most hits filed as cytotoxic; KB-V1 MDR cells viability, CellTiter-Glo, 72 h; 3.4% of 400,000 active; note: % is set by controls: 0 for no effect and ±100 for the full control effect; nearly all actives have a fitted effect of over 60% in size
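KB-V1 MDR subline cells in DMEM (phenol-red free, 10% FBS) exposed to compounds in qHTS concentration series for 72 h at 37 degrees C. Viability read by CellTiter-Glo luminescence; concentration-effect curves fitted after normalization and correction.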
KB-3-1 cytotox = KB-3-1 parental cell cytotoxicity; AID 1347075; Potency, µM (titrated, usually from 46.1 µM), actives largely listed as cytotoxic; KB-3-1 viability, CellTiter-Glo ATP luminescence, 72 h; 1.4% of 400,000 active; note: % is set by controls: 0 for no effect and ±100 for the full control effect; nearly all actives have a fitted effect of over 60% in size
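Viability of parental KB-3-1 cells, measured by CellTiter-Glo luminescence, followed a 72 h incubation at 37 °C with pinned compounds in phenol-red-free DMEM containing 10% FBS.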
ELG1 DNA repair = blocks ELG1-dependent DNA repair in HEK293T cells; HEK293T ELG1-luciferase reporter, luminescence, 16 h; DNA damage induced by 5-fluorouridine; Potency, µM (highest dose often 46.1 µM), without a hit: top-dose activity change, negative = inhibition, hits mostly inhibitors; 2.3% of 330,000 active; note: % is set by controls: 0 for no effect and ±100 for the full control effect; nearly all actives have a fitted effect of over 55% in size
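Luminescence from the luciferase reporter, measured 30 min after ONE-Glo reagent at room temperature, was the read-out. Beforehand, 2,000 cells per well were exposed for 16 hr at 37 °C to 5-fluorouridine together with compound or vehicle.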
Starred values were filed as active, the others as inactive; i = inactive; ? = inconclusive; / = not tested or not shown; [ ] = remark or other dose. An excerpt weighted towards active compounds, which were near 8.2% of everything screened. Calls come from the whole dose curve; as a rule, active = well fitted curve in the direction sought with a large enough effect; inconclusive = small, poorly fitted or top-dose-only effect, or another doubt; inactive = no such curve, though single readings can be large; an effect the other way counts as inactive or inconclusive. Potency is the fitted concentration of half-maximal effect.

SMILES	MCF10A rerep	SW480 rerep	KB-V1 cytotox	KB-3-1 cytotox	ELG1 DNA repair
O=C(Nc1ccc(S(=O)(=O)N2CCCC2)cc1)c1cccs1	-4%	14%	?	i	7%
COCCn1c(=S)[nH]c2cc(C(=O)N3CCN(c4ccccc4OC)CC3)ccc2c1=O	0%	-8%	15µM*	i	-14%
CCOC(=O)C(=Cc1ccc(N(C)C)cc1)C(=O)c1ccccc1	/	/	i	i	/
O=C(NCc1ccccc1F)c1cccc(S(=O)(=O)N2CCCCCC2)c1	27%	-4%	i	i	-16%
COc1ccc(Cc2c3cc(OC)c(OC)cc3cc[n+]2C)cc1OC	1%	-5%	i	i	6%
O=C1c2c(Br)c(Br)c(Br)c(Br)c2C(=O)N1c1ccccn1	0.65µM*	-22%	i	i	-5%
Cc1nc2sccn2c(=O)c1CCN1CCC(=C(c2ccc(F)cc2)c2ccc(F)cc2)CC1	2.1µM*	?	?	i	-10%
[Cl][In]([Cl])[Cl]	-3%	-4%	i	?	/
CCCCCCCCCCCCCCCC[N+](C)(C)CCl	25%	21µM*	i	?	/
COc1ccc(COC(=O)c2ccc(C)c(S(=O)(=O)N3CCOCC3)c2)cc1F	9%	6%	?	i	18µM*
CN(Cc1ccccc1)c1ccc(/C=C/c2sc3ccccc3[n+]2C)cc1	/	/	i	?	/
CCc1cc(-c2[nH]ncc2-c2ccc([N+](=O)[O-])cc2)c(O)cc1OC	?	26%	i	i	0%
CCCC(=O)N1CCCC(c2cc(C(=O)NCc3ccccc3)no2)C1 (stereo unspecified)	/	/	i	i	/
N#Cc1c(-c2ccccc2)cc(-c2ccccc2)nc1SCC(O)CS(=O)(=O)Cc1ccc(Cl)cc1 (stereo unspecified)	/	/	i	i	/
Cc1ccc(S(=O)(=O)N2[C@@H](c3ccc(Br)cc3)C(C(=O)O)=CC[C@H]2c2cccc(C)c2)cc1	-6%	?	i	i	-4%
Cc1cc(-c2cn3ccccc3n2)c(C)n1-c1ccccc1	21µM*	?	i	?	?
COc1ccc(N=c2oc3cc(O)ccc3cc2C(=O)NCC2CCCO2)cc1 (stereo unspecified)	10%	-3%	i	i	?
COC(=O)[C@]1(C)N[C@H](CN(C)C(=O)COc2ccccc2)[C@@H]2C(=O)N(C)C(=O)[C@@H]21	-11%	-41%[9.22 µM]	?	i	10%
COC1=NC(=C(c2ccccc2)c2ccccc2)OC1=O	7%	5%	i	i	/
O=S(=O)(c1ccccc1)N1CCC(O)(CSc2ccc(Cl)cc2)CC1	?	4%	23µM*	?	-6%
CC1CCN(c2nc(-c3cccnc3)nc3scc(-c4ccccc4)c23)CC1	?	3%	i	i	15%
Cc1ccc(S(=O)(=O)NC(C)(C)CN2CCNCC2)cc1	?	21µM*	i	i	-5%
C=CCN1c2ccccc2Sc2cnccc21	/	/	?	i	/
O=C(C(=Cc1ccccc1)CN1CCCCC1)c1ccccc1	0.65µM*	2.9µM*	?	5.2µM*	/
CC(C)c1ccccc1OCC(O)CN1CCN(S(=O)(=O)c2ccc([N+](=O)[O-])cc2)CC1 (stereo unspecified)	8%	27%	?	6.5µM*	?
SMILES	MCF10A rerep	SW480 rerep	KB-V1 cytotox	KB-3-1 cytotox	ELG1 DNA repair
CC(=O)c1nnn(-c2nc(N)nc(N(c3ccccc3)c3ccccc3)n2)c1C	0%	-9%	10µM*	i	-14%
COc1ccc(S(=O)(=O)Nc2ccccc2C(N)=O)cc1OC	-7%	6.5µM*	i	i	-5%
O=S1(=O)c2ccccc2N(Cc2ccccc2F)c2ccccc21	/	/	i	i	/
O=C(CSc1nccn(-c2ccc(Br)cc2)c1=O)NCc1ccccc1	19%	-3%	13µM*	i	6%
COc1ccc2ccccc2c1CNC(C)CCc1ccccc1 (stereo unspecified)	?	?	i	i	-15%
CC(=O)Nc1ccc(NC(=O)C2CC(=O)Nc3nc4ccccc4n32)cc1 (stereo unspecified)	-17%	-7%	i	i	0%
CCC(Oc1ccc(C)cc1)C(=O)Nc1ccccc1C(=O)N1CCOCC1 (stereo unspecified)	-8%	-1%	i	i	-16%
CCCn1c(SC(C(=O)Nc2cc(C)ccc2OC)c2ccccc2)nc2ccccc2c1=O (stereo unspecified)	19%	/	?	i	18µM*
Cc1nc(N)ncc1-c1ccc2c(c1)OCO2	-10%	-9%	12µM*	?	?
COc1ccc(/C(C)=N/Nc2nc3ccccc3nc2C)cc1	15µM*	18µM*	i	15µM*	?
Cc1cccc(N2CCN(C(=O)C3CCN(S(=O)(=O)c4c(C)noc4C)CC3)CC2)c1C	23%	-33%	?	i	13µM*
COc1cc([N+](=O)[O-])ccc1-c1ccc(/C=N/NC(=O)c2ccccc2O)o1	/	/	/	/	15µM*
Cc1ccc(C)c(NC(=O)CN(C)C(=O)c2ccc(COc3ccccc3)cc2)c1	/	/	i	i	/
CC(Oc1cccc(Cl)c1)C(=O)Nc1cc(Cl)ccc1N1CCOCC1 (stereo unspecified)	?	9.2µM*	?	i	?
COc1ccccc1C(CNC(=O)CCNS(=O)(=O)c1ccc(Br)cc1)N1CCCC1 (stereo unspecified)	-4%	6.5µM*	i	i	/
Cc1ccccc1-c1nnc(SCC(=O)NC2CCCCC2)o1	-3%	3%	i	i	2%
CCc1nc2c(OCc3ccc(Cl)cc3Cl)cccn2c1N(C)C(C)=O	/	/	?	i	/
CC(/C=N/NC(=O)c1nnn(-c2nonc2N)c1CN1CCCCC1)=C\c1ccccc1	7.3µM*	?	i	?	-21%
O=S1(=O)N(Cc2ccccc2F)CCCN1Cc1c(F)cccc1Cl	3%	-8%	i	i	12%
CCOc1cccc(C(=O)Nc2cc(C)ccc2NC(=O)c2ccco2)c1	9%	-8%	i	i	-24%
O=C(NNc1cc(N2CCOCC2)nc(N2CCOCC2)n1)C12CC3CC(CC(C3)C1)C2	19%	-49%	?	i	-3%
O=C(Nc1nc2ccccc2n1CCN1CCOCC1)c1ccc(Cn2cc([N+](=O)[O-])cn2)o1	-1%	-2%	i	i	?
Cc1ccccc1N=C1NC(=O)/C(=C/c2cccn2C)S1	?	?	7.3µM*	?	?
CN(C)CCCN(C(=O)c1cc(-c2cccs2)nc2ccccc12)c1nc2ccc(F)cc2s1	?	?	?	i	?
